Activity calls are given as the source filed them. Unless noted, the rule behind the calls is not given here.

The nature of test [1]: compounds binding Alexa647 anti-His antibody – biochemical, small-molecule microarray, 635 nm fluorescence, artefact control for SMM control protein annotation, primary screen (AID 1128).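 Note: score merges feature fluorescence with signal-to-noise for each printed compound spot.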 Particulars: higher = more signal.
The test system of test [2] is Human papillomavirus type 1a E7 protein (residues 1-88). The test can be described thus: HPV1a E7 small-molecule binders, primary screen, biochemical, small-molecule microarray, residues 1-88, 635 nm (AID 1129). Conditions: small-molecule microarray binding, fluorescence 635 nm; higher = more signal.
Test [3] has as its target Focal adhesion kinase 1 (Homo sapiens) (UniProt Q05397). Description: PTK2 protein binding on printed compound slides – biochemical, small-molecule microarray, 635/667 nm fluorescence, BSA, DTT, primary screen (AID 1130).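 Note: composite of spot emission at 667 nm and signal to noise over triplicate slides.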 Conditions: 635 nm fluorescence, higher = more signal.
Test [4] concerns Fibrinogen (Alexa647-labelled). Description: Alexa647-fibrinogen binding to printed small molecules – biochemical, small-molecule microarray, 635/667 nm fluorescence, artefact control for SMM control-protein annotation, profiling panel (AID 1131).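 Note: z-score merges 667 nm fluorescence with per-spot signal-to-noise over triplicate slides.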 Conditions: fibrinogen-A647 binding fluorescence, higher = more signal.
Test [5] addresses Follistatin (Homo sapiens) (UniProt P19883). The test can be described thus: FST protein binding to printed compounds – biochemical, small-molecule microarray, 635/667 nm fluorescence, primary screen (AID 1132). Particulars: 635 nm fluorescence, higher = more signal.
The target of test [6] is Fibroblast growth factor 2 (Homo sapiens) (UniProt P09038). Description: basic fibroblast growth factor binding to printed compounds – biochemical, small-molecule microarray, 635/667 nm fluorescence, primary screen (AID 1133). Conditions: FGF2, fluorescence 635/667, higher = more signal.
Chain of Fibroblast growth factor 2 (Homo sapiens) (P09038 whole entry, looked up): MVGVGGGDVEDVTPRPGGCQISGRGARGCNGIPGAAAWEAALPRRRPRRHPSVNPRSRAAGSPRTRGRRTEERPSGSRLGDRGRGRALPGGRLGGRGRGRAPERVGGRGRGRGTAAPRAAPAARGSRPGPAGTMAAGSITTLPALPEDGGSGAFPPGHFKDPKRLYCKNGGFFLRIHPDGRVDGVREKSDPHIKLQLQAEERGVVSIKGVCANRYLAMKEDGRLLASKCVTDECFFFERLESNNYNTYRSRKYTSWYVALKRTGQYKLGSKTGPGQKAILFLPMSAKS
Test [7] can be described thus: JC-1 mitochondrial potential readout, lung cancer cells – cell-based, A549, JC-1 fluorescence, basal, 24 h, 100 nL, profiling panel (AID 1138).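 Note: A549 lung adenocarcinoma cells under basal conditions with no added stimulus; test concentration not given here.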 Particulars: higher = more signal.
A further test relates to Lefty1. Description: Lefty1 protein binding to printed compounds – biochemical, small-molecule microarray, 635/667 nm fluorescence, primary screen (AID 1139). Conditions: fluorescence 635/667, higher = more signal.
Test [8] has as its system wheat germ agglutinin (Triticum aestivum), Alexa647-labelled. The test can be described thus: Alexa647-WGA lectin binding to printed small molecules – biochemical, small-molecule microarray, 635/667 nm fluorescence, artefact control for SMM control-protein annotation, profiling panel (AID 1140).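 Note: score merges 667 nm feature emission with signal to noise over triplicate slides.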 Particulars: WGA-A647 binding, 635 nm fluorescence, higher = more signal.
For test [9], the target named is Luciferin 4-monooxygenase (Photinus pyralis) (UniProt P08659). Description: inhibition of purified Photinus pyralis luciferase – biochemical, luminescence, purified enzyme, 2006 set, primary screen (AID 1141).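 Note: cell-free assay with purified firefly luciferase at 100 ng per well in PBS; test concentration not given here.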 Particulars: purified firefly luciferase, SteadyGlo luminescence, 30 min; higher = more signal, called active from +8 up or from −8 down.
Chain of Luciferin 4-monooxygenase (Photinus pyralis) (P08659 whole entry, looked up): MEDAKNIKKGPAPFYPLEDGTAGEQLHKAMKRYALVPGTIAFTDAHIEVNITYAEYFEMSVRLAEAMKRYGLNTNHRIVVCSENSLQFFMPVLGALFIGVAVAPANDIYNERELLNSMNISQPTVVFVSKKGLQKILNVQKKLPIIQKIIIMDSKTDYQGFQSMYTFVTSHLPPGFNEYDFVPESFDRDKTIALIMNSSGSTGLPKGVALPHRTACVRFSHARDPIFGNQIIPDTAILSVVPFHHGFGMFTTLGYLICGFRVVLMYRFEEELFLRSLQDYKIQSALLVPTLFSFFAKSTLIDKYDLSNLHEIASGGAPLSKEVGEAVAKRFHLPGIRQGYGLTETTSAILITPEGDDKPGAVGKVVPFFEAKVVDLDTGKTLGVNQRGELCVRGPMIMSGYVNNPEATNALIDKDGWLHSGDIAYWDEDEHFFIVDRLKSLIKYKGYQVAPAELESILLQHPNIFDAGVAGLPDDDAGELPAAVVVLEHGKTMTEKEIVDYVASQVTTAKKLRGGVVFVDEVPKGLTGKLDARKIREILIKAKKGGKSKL
For test [10], the system named is Wnt5a (protein binding on small-molecule microarray). The test can be described thus: small molecules binding Wnt5a protein – biophysical, small-molecule microarray, 635/667 nm fluorescence, primary screen (AID 1142).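 Note: fluorescence read at 667 nm with signal to noise per printed feature.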 Conditions: 635 nm fluorescence, higher = more signal.
A short description of test [11]: ATP-based viability of Huh7 replicon cells – cell-based, CellTiter-Glo luminescence, basal, 48 h, cytotoxicity control for HCV replication inhibitor project, primary screen (AID 1143).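 Note: Huh7 hepatoma cells carrying a hepatitis C replication reporter with no stimulus; test concentration not given here.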 Particulars: higher = more signal, called active from +8 up or from −8 down. On the technique in general: In antiviral work, replicon cells carry a viral genome segment that copies itself.

Test [12] is described as follows: Pseudomonas biofilm growth suppression – PAO1 strain, BacTiter-Glo luminescence, LB-PBS, primary screen (AID 1144). Particulars: P. aeruginosa PAO1 biofilm, 12 h, higher = more signal.
A short description of test [13]: basal CRE-LacZ reporter activity in PC12 – cell-based, unstimulated, primary screen (AID 1145). Conditions: no forskolin, luminescence, 4.5 h, higher = more signal, called active from +8 up or from −8 down.
Test [14] can be described thus: forskolin-driven CRE-LacZ activity in PC12 – cell-based, CRE-LacZ reporter, forskolin-stimulated, primary screen (AID 1146).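 Note: PC12 cells with 6xCRE LacZ reporter stimulated by forskolin 10 µM; beta-galactosidase reporter signal reflecting CREB driven transcription.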 Particulars: luminescence, 4.5 h, higher = more signal, called active from +8 up or from −8 down.
Test [15] concerns the target Streptavidin (Streptomyces avidinii) (UniProt P22629). Description: compounds binding control protein streptavidin – biophysical, small-molecule microarray, 635/667 nm fluorescence, artefact control for SMM compound annotation, primary screen (AID 1147).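 Note: signal reflects streptavidin binding to arrayed compounds as a control protein.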 Particulars: higher = more signal.
Test [16] is described as follows: probe aInhba binding on compound microarray – biochemical, small-molecule microarray, 635/667 nm fluorescence, primary screen (AID 1148).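 Note: score merges 667nm spot fluorescence with signal-to-noise for antibody binding to printed compounds.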 Particulars: higher = more signal.
For test [17], the target named is Torsin-1A (Homo sapiens) (UniProt O14656). The test can be described thus: TOR1A wild-type binding on microarray – cell lysate, small-molecule microarray, lysate, 635/667 nm, primary screen (AID 1149). Particulars: COS7 hTOR1A-WT lysate, 635 nm fluorescence, higher = more signal.
Chain of Torsin-1A (Homo sapiens) (O14656 whole entry, looked up): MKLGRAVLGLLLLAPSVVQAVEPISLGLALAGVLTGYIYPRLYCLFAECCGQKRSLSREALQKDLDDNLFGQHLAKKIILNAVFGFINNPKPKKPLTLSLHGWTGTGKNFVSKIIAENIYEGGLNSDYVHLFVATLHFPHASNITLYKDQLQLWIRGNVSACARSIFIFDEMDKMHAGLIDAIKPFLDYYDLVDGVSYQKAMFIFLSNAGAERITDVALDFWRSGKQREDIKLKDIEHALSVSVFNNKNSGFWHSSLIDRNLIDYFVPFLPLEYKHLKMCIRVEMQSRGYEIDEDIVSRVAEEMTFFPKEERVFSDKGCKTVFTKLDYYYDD
Test [18] has the same target. The test can be described thus: torsin A mutant lysate binding on microarrays – cell lysate, small-molecule microarray, COS7 lysate, 635/667 nm fluorescence, primary screen (AID 1150).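 Note: score pools 667 nm emission and signal to noise measuring lysate protein binding.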 Particulars: COS7 hTOR1A mutant lysate, 635 nm fluorescence, higher = more signal.
The test system of test [19] is Sonic hedgehog protein (Shh). Description: Sonic hedgehog microarray binding compounds – biochemical, small-molecule microarray, 635/667 nm fluorescence, primary screen (AID 1151).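 Note: Shh protein binding to compounds spotted on small-molecule microarray slides; score combines spot fluorescence intensity with signal-to-noise across triplicate slides.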 Particulars: 635 nm fluorescence, higher = more signal.

Chain of Focal adhesion kinase 1 (Homo sapiens) (Q05397 whole entry, looked up): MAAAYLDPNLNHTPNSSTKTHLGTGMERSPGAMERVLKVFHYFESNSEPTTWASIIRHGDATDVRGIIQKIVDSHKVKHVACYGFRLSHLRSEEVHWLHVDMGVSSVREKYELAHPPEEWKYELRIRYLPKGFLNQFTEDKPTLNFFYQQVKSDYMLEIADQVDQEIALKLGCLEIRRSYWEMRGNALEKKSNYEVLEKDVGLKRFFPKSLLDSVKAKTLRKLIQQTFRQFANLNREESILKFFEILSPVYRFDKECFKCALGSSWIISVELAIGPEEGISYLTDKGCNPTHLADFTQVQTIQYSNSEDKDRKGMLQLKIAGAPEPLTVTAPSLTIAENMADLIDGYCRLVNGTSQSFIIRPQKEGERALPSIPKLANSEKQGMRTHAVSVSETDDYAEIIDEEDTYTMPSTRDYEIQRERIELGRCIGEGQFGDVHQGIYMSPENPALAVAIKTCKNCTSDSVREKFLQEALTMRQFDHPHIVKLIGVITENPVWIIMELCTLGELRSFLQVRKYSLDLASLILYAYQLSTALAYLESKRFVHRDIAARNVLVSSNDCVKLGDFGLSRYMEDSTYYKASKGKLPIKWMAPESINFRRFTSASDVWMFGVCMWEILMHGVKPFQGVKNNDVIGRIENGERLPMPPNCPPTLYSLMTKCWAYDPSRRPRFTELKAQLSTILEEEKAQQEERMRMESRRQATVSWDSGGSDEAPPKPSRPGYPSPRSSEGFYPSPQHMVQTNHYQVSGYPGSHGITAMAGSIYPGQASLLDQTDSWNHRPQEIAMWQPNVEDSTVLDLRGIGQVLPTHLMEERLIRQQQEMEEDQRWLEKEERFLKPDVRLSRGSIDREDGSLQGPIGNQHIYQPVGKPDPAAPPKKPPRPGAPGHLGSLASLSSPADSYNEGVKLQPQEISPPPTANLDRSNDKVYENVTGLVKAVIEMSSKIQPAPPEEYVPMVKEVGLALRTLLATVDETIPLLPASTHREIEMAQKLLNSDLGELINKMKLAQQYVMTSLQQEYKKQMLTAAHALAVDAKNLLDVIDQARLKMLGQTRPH
Chain of Follistatin (Homo sapiens) (P19883 whole entry, looked up): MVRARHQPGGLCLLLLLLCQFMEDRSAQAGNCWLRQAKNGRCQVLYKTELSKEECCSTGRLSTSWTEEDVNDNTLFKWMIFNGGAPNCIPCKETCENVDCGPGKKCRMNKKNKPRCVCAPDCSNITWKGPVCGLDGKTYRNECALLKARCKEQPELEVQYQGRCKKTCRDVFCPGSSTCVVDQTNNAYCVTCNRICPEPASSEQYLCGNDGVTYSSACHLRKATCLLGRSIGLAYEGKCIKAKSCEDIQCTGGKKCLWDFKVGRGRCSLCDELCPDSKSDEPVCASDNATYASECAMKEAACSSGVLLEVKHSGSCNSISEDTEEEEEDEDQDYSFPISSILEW
Chain of Streptavidin (Streptomyces avidinii) (P22629 whole entry, looked up): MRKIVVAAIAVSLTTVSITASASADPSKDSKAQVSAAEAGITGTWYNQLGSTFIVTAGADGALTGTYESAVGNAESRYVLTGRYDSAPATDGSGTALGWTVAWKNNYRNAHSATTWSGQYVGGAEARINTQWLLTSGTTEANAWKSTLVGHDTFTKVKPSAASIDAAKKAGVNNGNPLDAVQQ

As for `C=C(CCCC)/C(=C/C[C@@H](OC(C)=O)c1ccc(CO)o1)c1cc(C(=O)OC)ccc1OC`, the composite z-score in [1] amounted to 0.746; in test [2], 0.961; in [3] it was 0.506; in test [4], 0.715; in test [5], 1.33; in test [6], 1.17. The composite z-score with Lefty1 is 1.22; in test [8], 0.454; in test [10], 0.259; in test [15] it was 0.498; in test [16], -0.0405; in the test with Torsin-1A (Homo sapiens) [17], 0.436. Also, the results for the composite z-score (with Torsin-1A (Homo sapiens) [18]; in test [19]) were 0.371 and 2.15, respectively. Also, the z-score was 0.522 in [7]; -2.87 (inactive) in test [9]; 0.0294 (inactive) in test [11]; -0.504 (inactive) in test [12]; 3.68 (inactive) in [13]; 2.34 (inactive) in test [14].
As for `CCOC(=O)C1=C[C@@H](c2ccccc2)N(S(=O)(=O)c2ccc(C)cc2)[C@H]1c1cccc(Cl)c1`, the composite z-score in [1] was 2.44; in test [2], 1.17; in [3] it was 0.283; in test [4], 0.612; in [5], 0.938; in test [6] it was 0.111. Besides, the composite z-score came to 0.465 in the test on Lefty1; 1.31 in [8]; 0.55 in test [10]; 1.34 in test [15]; 0.351 in [16]; 0.631 with Torsin-1A (Homo sapiens) [17]. In addition, the values for the composite z-score (with Torsin-1A (Homo sapiens) [18]; in test [19]) were 0.569 and 0.319, respectively. For the same compound, the z-score in test [7] was 3.78; in [9], 1.18 (inactive); in test [11], -3.89 (inactive); in [12], 1.51 (inactive); in test [13] it was 0.182 (inactive); in [14], -0.451 (inactive).
In the case of `O=C1O[C@H](c2ccccc2)[C@H](c2ccccc2)N2[C@H]1[C@@H](C(=O)O)[C@]1(C(=O)Nc3ccccc31)[C@H]2c1ccc(O)cc1`, the composite z-score in test [1] is -0.585; in test [2] it was -0.0964; in test [3], 0.133; in test [4] it was -1.31; in [5], 0.0111; in test [6] it was 0.152. The composite z-score in the test with Lefty1 is -0.634; in test [8], -0.55; in test [10] it was 0.251; in test [15] it was -0.516; in test [16], -0.0418; with Torsin-1A (Homo sapiens) [17] it was 0.109. The composite z-score is 1.45 with Torsin-1A (Homo sapiens) [18] and -0.429 in [19]. Also, the z-score in [7] was 0.226; in test [9] it was 0.002 (inactive); in test [11], 0.0915 (inactive); in [12], -0.0265 (inactive); in [13], -0.0566 (inactive); in test [14], -0.763 (inactive).
Turning to `COCCCNC(=O)[C@]1(CCC(=O)OC(C)(C)C)N=C(c2ccc(OCCCO)cc2)O[C@@H]1c1ccccc1`, the composite z-score in test [1] is 3.52; in [2] it was 1.26; in [3], 0.807; in test [4], 0.272; in [5], 1.21; in [6] it was -0.0959. Also, the composite z-score in the test on Lefty1 was -0.989; in test [8] it was 1.12; in [10], 0.163; in test [15], 0.172; in [16], 0.346; in the test with Torsin-1A (Homo sapiens) [17], 1.11. In addition, the composite z-score is 2.06 with Torsin-1A (Homo sapiens) [18] and -1.52 in test [19]. The z-score is 0.229 in test [7]; -0.127 (inactive) in [9]; 0.11 (inactive) in test [11]; 1.2 (inactive) in test [12]; 0.699 (inactive) in test [13]; -0.625 (inactive) in [14].

The values above are taken from PubChem BioAssay.
